Assay [1] is described as follows: NCI Yeast Anticancer Drug Screen. Data for the rad50 strain (AID 155).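 Also: 0% = growth of vehicle-only cultures of the same strain.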 To be noted: S. cerevisiae rad50 strain growth inhibition; at 50.0 µM; hits give high values. Summed up:
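Cells are treated with compound, grown, and their growth is then scored against vehicle-only cultures of the same repair-deficient yeast strain.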

A short description of assay [2]: NCI Yeast Anticancer Drug Screen. Data for the mlh1 rad18 strain (AID 175). To be noted: S. cerevisiae mlh1 rad18 strain growth inhibition; at 50.0 µM; hits give high values. An outline of the steps:
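Yeast w/ defined DNA-repair lesions; compound exposure; growth vs vehicle controls → % inhibition.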

Assay [3] can be described thus: NCI Yeast Anticancer Drug Screen. Data for the mec2-1 strain (AID 157). The note with it: S. cerevisiae mec2-1 strain, at 50.0 µM, hits give high values. Summed up: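 Yeast mec2-1 mutant treated with compound. Readout: growth inhibition vs vehicle controls.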
A short description of assay [4]: NCI Yeast Anticancer Drug Screen. Data for the sgs1 mgt1 strain (AID 161).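 Also: 0% = growth of cultures given vehicle only.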 The note with it: S. cerevisiae sgs1 mgt1 strain, at 50.0 µM, hits give high values. Summed up: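 Inhibition of yeast growth, normalised to vehicle-treated controls, is reported for a strain bearing genetic alterations in DNA damage repair.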
The nature of assay [5]: NCI Yeast Anticancer Drug Screen. Data for the cln2 rad14 strain (AID 165).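 Also: 0% = growth equal to vehicle treated cultures.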 To be noted: S. cerevisiae cln2 rad14 strain, at 50.0 µM, hits give high values. An outline of the steps:
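cln2 rad14 yeast strain; compound exposure; growth inhibition read vs vehicle controls.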

A short description of assay [6]: NCI Yeast Anticancer Drug Screen. Data for the bub3 strain (AID 167). To be noted: S. cerevisiae bub3 mutant strain, at 50.0 µM, hits give high values. Summed up: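 Part of a panel of yeast mutants defective in DNA damage repair or cell cycle regulation. Each strain is grown with compound, and inhibition is calculated relative to solvent-treated cultures.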

SMILES strings stand for the structures. “And” between values parts separate entries of the source, which are not always exact repeats. Identical values can stand only once. The panel holds about 79,000 compounds, 15% with a hit somewhere; the sample as a whole holds those more often. Values without a mark were called inactive. The source made the active and inactive calls. Rule as the data show it: active = growth inhibition above about 70%; inactive = the rest.

On to `O=C1OC(c2ccccc2)=N/C1=C/c1cccs1`, for which the growth inhibition in assay [1] was 6.85%; in assay [2], -24.8%.

Regarding `CC/C(Cl)=N\OC(=O)Nc1ccc(OC)cc1`, the growth inhibition is -16.1% in assay [3]; -3.3% in assay [4]; 2.6% in assay [5]; 1.15% in assay [6]; -68.8% in assay [2].

With `CC(=O)Nc1ccc(/C=C/C(=O)c2ccc(Cl)cc2)cc1`, the growth inhibition was -4.65% in assay [3] and 2.75% in assay [2].

With `CC12CC3(C)CC(C)(C1)CC(C(Cl)C(=O)O)(C2)C3` (centres undefined), the growth inhibition in assay [3] is 22.8%; in assay [2], 29.2%.

For `CC(C)(C)c1cc(C2COC(=O)COCCOCC(=O)OCCOCCO2)cc(C(C)(C)C)c1O` (centres undefined), the growth inhibition was -13.8% in assay [3]; -10.4% in assay [4]; 4.4% in assay [5]; -23.3% in assay [6]; -60.5% in assay [2].

Turning to `Cc1ccc2c(/C=C/c3ccc(N(C)C)cc3)ccc(C(C)C)cc1-2`, the growth inhibition in assay [3] was -41.3%; in assay [4] it was 19.1%; in assay [5], 1.75%; in assay [6], -22.2%; in assay [2] it was -53.2%.

Turning to `S=C=NC1CCCCCCCCCCC1`, the results for the growth inhibition in assay [1] and in assay [2] were 18.9% and 36.6%, respectively.

As for `CCCCCCCCCCCCOc1ccccc1C=O`, the values for the growth inhibition in assay [1] and in assay [2] were 1.5% and -17.4%, respectively.

As for `COc1cc(/C=N/NC(=O)c2ccncc2)cc(OC)c1OC`, the growth inhibition was -48.5% in assay [3] and -16.5% in assay [2].

Consider `CC1=NOC(=O)C1C(C)(C)C1C(=O)ON=C1C` (centres undefined), for which the values for the growth inhibition in assay [1] and in assay [2] were 8.25% and -18.4%, respectively.

For `O=C(/C=C/C=C/c1ccccc1)c1ccc(Cl)cc1`, the growth inhibition was -27.4% in assay [3] and 3.5% in assay [2].

`C[C@]12CC[C@@H]3c4ccc(OS(N)(=O)=O)cc4CC[C@H]3[C@@H]1CCC2=O`: the growth inhibition in assay [3] is 8.15%; in assay [4], -2.05%; in assay [5], 8.35%; in assay [6] it was 5.6%; in assay [2] it was 15.8%.

`OCc1ccccc1OC1OC(CO)C(O)C(O)C1O` (centres undefined): the growth inhibition was 16.4% in assay [4], -0.45% in assay [5], 21.6% in assay [6] and -50.9% in assay [2].

In the case of `O=C1C2C3C=CC(C2C(=O)N1CO)C1C2C(=O)N(CO)C(=O)C2C31` (centres undefined), the growth inhibition in assay [2] is 2.2%.

`CC(=O)NC(C(=O)O)C(C)C.CC(=O)NC(C(=O)O)C(C)C.[NH-]C1CCCCC1[NH-].[Pt+2]` (centres undefined): the growth inhibition in assay [2] is 7.05% and 50%.

In the case of `N#C/C(=C/c1c(O)ccc2ccccc12)C(N)=O`, the figures for the growth inhibition in assay [3] and in assay [2] were 18.4% and 60.9%, respectively.

Turning to `Nc1ccc2ccc(N)cc2c1`, the growth inhibition in assay [2] was -33.1%.

Turning to `CC/C(=C\c1cccc([N+](=O)[O-])c1)C(=O)O`, the growth inhibition in assay [3] was -25.6%; in assay [2], -5.55%.

As to `CCOC(=O)c1sc(N)c(C(=O)OCC)c1C`, the values for the growth inhibition in assay [3] and in assay [2] were -46.8% and -20.1%, respectively.

As to `N#CCS(=O)(=O)c1cccc[n+]1[O-]`, the growth inhibition in assay [2] was -37.5%.

For the molecule `CN(C)c1ccc2c(Nc3ccc(NS(C)(=O)=O)cc3)c3ccc(N(C)C)cc3nc2c1`, the growth inhibition in assay [2] is 65.6%.

`O=CNC(Cc1ccc(O)cc1)C(=O)O` (centres undefined): the growth inhibition in assay [3] was -30.4%; in assay [2], -8.4%.

Regarding `CC1=NN(c2ccccc2)C(=O)C1C(=O)c1ccccc1` (centres undefined), the growth inhibition in assay [3] was -3.65%; in assay [2], 14%.

Turning to `N=C(N)c1ccc(N=NNc2ccc(C(=N)N)cc2)cc1`, the growth inhibition in assay [2] was 84% (active).

With `O=[N+]([O-])c1ccc(-n2[nH]nnc2=S)cc1`, the growth inhibition in assay [3] is -25%; in assay [2] it was 16.1%.

Take `NCCSC(C[N+](=O)[O-])c1ccccc1Cl` (centres undefined): the growth inhibition in assay [2] was 87.4% (active).

Take `N#[N+]c1c(O)cc(S(=O)(=O)O)c2ccccc12`: the growth inhibition in assay [2] is -10.4%.

For `OCCOCCOCCOCCO`, the growth inhibition in assay [5] was -48.1%.

With `Cc1c(CNc2ccc(C(=O)NC(CC(=O)O)C(=O)O)cc2)ccc2nc(N)nc(N)c12` (centres undefined), the growth inhibition in assay [4] was 47.8%; in assay [5], 9.35%; in assay [6], 16.4%.

As for `O=C1CCCCCC2=NC12` (centres undefined), in assay [2], the growth inhibition was -25.6%.

Consider `[Cl][Sn]([CH2][Sn]([Cl])([c]1ccccc1)[c]1ccccc1)([c]1ccccc1)[c]1ccccc1`, for which the growth inhibition in assay [2] was 82.2% (active).

Turning to `CCOC(=O)C(CNc1ccccc1)C(=O)OCC`, the growth inhibition in assay [3] was -3.05%; in assay [2] it was -11.7%.

`O=C1Nc2ccccc2/C1=N/N=C/c1cc(Cl)cc(Cl)c1O`: the growth inhibition in assay [3] is 9.4%; in assay [2] it was 20.1%.

As for `O=C(O)C(=O)C(O)C(O)C(O)CO.O=C(O)C(=O)C(O)C(O)C(O)CO.[NH-]C1CCCCC1[NH-].[Pt+2]` (centres undefined), the growth inhibition in assay [2] is -53.1%.

On to `C[Si]1(C)N[Si](C)(C)N[Si](C)(C)N1`, for which the figures for the growth inhibition in assay [3] and in assay [2] were -19.6% and 2.3%, respectively.

For the molecule `Nc1nc([Se]c2nc(N)nc3c2ncn3C2OC(CO)C(O)C2O)c2ncn(C3OC(CO)C(O)C3O)c2n1` (centres undefined), the growth inhibition in assay [2] is -32.2%.

For the molecule `CC(C)c1cc(C(=O)O)c(O)c(C(C)C)c1.CC(C)c1cc(C(=O)O)c(O)c(C(C)C)c1.[Cu]`, the growth inhibition in assay [2] was 54.6%.

Regarding `O=C1NC(=O)C(c2ccccc2)(C2CCC2)N1` (centres undefined), the growth inhibition in assay [2] was -13.3%.

Take `N=C(N)c1ccc(N=Nc2c(O)ccc3cc(O)ccc23)cc1`: the growth inhibition in assay [2] is -27.5%.

As for `CC(C)n1c2c([n+](C)c1/C=C/c1ccccc1)C(=O)c1ccccc1C2=O`, the growth inhibition in assay [4] is 89.9% (active); in assay [5], 88.9% (active); in assay [6], 50.4%.

For the molecule `O=C(Cc1cccc2ccccc12)N/N=C/c1ccc2c(c1)CCC2`, the growth inhibition is -13.2% in assay [3] and -8.45% in assay [2].

Turning to `CCn1c2[n+](c3ccccc31)CCC2`, the figures for the growth inhibition in assay [3] and in assay [2] were -35.2% and 3.65%, respectively.

Consider `CCOC(=O)CC(=O)c1ccccc1`, for which the growth inhibition in assay [4] was 8.9% and -0.85%; in assay [5], 10.8% and 11.1%; in assay [6] it was 13.8% and -12.7%.

For the molecule `CCOC(=O)c1sc(N)nc1-c1ccccc1`, the growth inhibition in assay [3] was 4%; in assay [2], 24.6%.
